Some test systems named below: NCI-H226 lung; NCI-H322M lung; HOP-62 NSCLC; NCI-H460 lung; HOP-92 NSCLC; NCI-H522 lung; A549/ATCC NSCLC; 786-0 renal; COLO 205 colon.
Experiment in all cases: NCI-60 one-dose screen, 48 h (100 = growth as untreated, 0 = no growth, -100 = all killed)
Settings in all cases: 10 µM unless noted

Compounds without any hit were thinned out: in the full panel of roughly 83,000, 20% have a hit.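 Note: values are percent growth. 100 is the growth of untreated cells, values between 100 and 0 indicate rising inhibition; between -100 and 0 indicates cell death.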 A number with no mark means an inactive call. Activity calls are given as the source filed them. How the source made its calls: active means growth percent below 10; inactive means the rest.

On to `COC1=C(OC)C(=O)C(OC)=C(OC)C1=O`, for which the growth in the assay on NCI-H226 lung is 93.6%; in the assay with NCI-H322M lung it was 95.7%; in the assay with HOP-62 NSCLC, 112%; with NCI-H460 lung it was 108%; in the assay on HOP-92 NSCLC, 103%; in the assay with NCI-H522 lung it was 108%. Moreover, the growth in the assay with A549/ATCC NSCLC was 90%; with 786-0 renal, 99.3%; with COLO 205 colon, 113%.

`CCCCCc1nc2c(c3c1CCCC3)CCCC2`: the growth is 88.6% in the assay on NCI-H226 lung; 78.3% in the assay with NCI-H322M lung; 77.6% in the assay with HOP-62 NSCLC; 83% in the assay on NCI-H460 lung; 56.2% in the assay with HOP-92 NSCLC; 44.6% in the assay on NCI-H522 lung. Moreover, the growth is 72.6% in the assay on A549/ATCC NSCLC, 85% with 786-0 renal and 89.4% with COLO 205 colon.

Turning to `O=c1cc(-c2ccc(Cl)cc2)[nH]c2ccccc12`, the growth in the assay with NCI-H226 lung was 87%; in the assay with NCI-H322M lung, 92.3%; in the assay on HOP-62 NSCLC, 79.3%; in the assay on NCI-H460 lung it was 90.8%; in the assay with HOP-92 NSCLC, 73.3%; in the assay on NCI-H522 lung, 80.9%. For the same compound, the growth in the assay with A549/ATCC NSCLC is 91.2%; in the assay with 786-0 renal, 82.4%; in the assay with COLO 205 colon it was 99.7%.

`COC(=O)[C@]12CC[C@@H](C)[C@H](C)[C@@H]1C1=CC[C@@H]3[C@@]4(C)C(C=O)=C[C@@](C)(COC(C)=O)[C@@H]4C(=O)C[C@@]3(C)[C@]1(C)CC2`: the growth in the assay on NCI-H226 lung is 38.7%; with NCI-H322M lung, 77.2%; in the assay on HOP-62 NSCLC, 50.1%; in the assay with NCI-H460 lung it was 18.8%; in the assay on HOP-92 NSCLC it was 47.7%; with NCI-H522 lung, 12.9%. Also, the growth in the assay on A549/ATCC NSCLC was 14.2%; in the assay on 786-0 renal it was 37.3%; in the assay on COLO 205 colon, -9.64% (active).

As for `N#C/C(=C\c1ccc2c(c1)OCO2)n1nnc2cc(F)c(F)cc21`, the growth in the assay on NCI-H226 lung was 69.5%; in the assay with NCI-H322M lung it was 86.2%; with HOP-62 NSCLC, 69.4%; with NCI-H460 lung it was 77.5%; in the assay with HOP-92 NSCLC, 46.5%; in the assay on NCI-H522 lung, 18.3%. Besides, the growth in the assay with A549/ATCC NSCLC was 79%; in the assay on 786-0 renal it was 89.2%; in the assay on COLO 205 colon, 87.4%.

Consider `CCN1CCN(c2cc(C)nc(NCc3cc(Nc4ccnc5cc(Cl)ccc45)ccc3F)n2)CC1`, for which the growth with NCI-H226 lung is 83.7%; in the assay on NCI-H322M lung, 90.2%; in the assay on HOP-62 NSCLC it was 52.3%; in the assay on NCI-H460 lung, 61.8%; with HOP-92 NSCLC it was 62.9%; in the assay with NCI-H522 lung, 106%. Also, the values for the growth with A549/ATCC NSCLC, with 786-0 renal and with COLO 205 colon were 74.6%, 85% and -86.2% (active), respectively.

With `CCN1C(=O)N(CC)C2Nn3c(s/c(=C\c4ccc(Cl)cc4Cl)c3=O)=NC21` (stereo not drawn), the growth was 98.2% in the assay on NCI-H226 lung; 65.5% in the assay on NCI-H322M lung; 72.3% in the assay with HOP-62 NSCLC; 16.4% in the assay with NCI-H460 lung; 68.3% with HOP-92 NSCLC; 12.3% in the assay with NCI-H522 lung. The growth in the assay on A549/ATCC NSCLC was 33%; in the assay with 786-0 renal, 34%; in the assay with COLO 205 colon, -23% (active).

Take `O=C1Nc2ccc(F)cc2C12Nc1cc(Cl)ccc1S2` (stereo not drawn): the growth is 108% in the assay on NCI-H226 lung; 84.6% in the assay with NCI-H322M lung; 111% in the assay with HOP-62 NSCLC; 89.5% in the assay on NCI-H460 lung; -5.66% (active) with HOP-92 NSCLC; 90.9% in the assay with NCI-H522 lung. The growth was 94.9% with A549/ATCC NSCLC, 105% with 786-0 renal and 112% with COLO 205 colon.

Regarding `CC(C)C(NC(=O)C1(NC(=O)OCc2ccccc2)CCCC1)C(=O)O` (stereo not drawn), the growth in the assay on NCI-H226 lung was 104%; with NCI-H322M lung, 106%; in the assay with HOP-62 NSCLC, 119%; in the assay on NCI-H460 lung, 100%; in the assay with HOP-92 NSCLC it was 92%; in the assay on NCI-H522 lung, 88.9%. In addition, the growth with A549/ATCC NSCLC was 106%; with 786-0 renal it was 104%; in the assay on COLO 205 colon, 107%.

In the case of `CCOC(CN=Cc1cc(C)c2[nH]c3ccccc3c2c1C)OCC`, the growth in the assay on NCI-H226 lung is 6.9% (active); in the assay on NCI-H322M lung, 113%; in the assay on HOP-62 NSCLC it was 102%; in the assay with NCI-H460 lung it was 83.1%; in the assay on HOP-92 NSCLC, 115%; in the assay with NCI-H522 lung, 113%. Moreover, the growth is 102% with A549/ATCC NSCLC, 93.2% in the assay on 786-0 renal and 107% in the assay on COLO 205 colon.

For `CCCCCCCCCCN(CCCCCCCCCC)CC(=O)c1ccc2cc(Br)c3ccccc3c2c1`, the growth in the assay with NCI-H226 lung is 99.4%; in the assay with NCI-H322M lung it was 65.7%; in the assay on HOP-62 NSCLC it was 96.4%; with NCI-H460 lung, -65.9% (active); with HOP-92 NSCLC it was -77% (active); with NCI-H522 lung, 63.4%. Besides, the growth in the assay on A549/ATCC NSCLC was 82.3%; in the assay with 786-0 renal, 54.1%; in the assay on COLO 205 colon it was 104%.

Take `O=C(Nc1ccc(-n2cc(-c3ccncc3)c(-c3ccc(Cl)c(O)c3)n2)cc1)N1CCOCC1`: the growth was 103% in the assay on NCI-H226 lung; 106% in the assay with NCI-H322M lung; 95.7% with HOP-62 NSCLC; 103% with NCI-H460 lung; 90.6% in the assay on HOP-92 NSCLC; 94% in the assay with NCI-H522 lung. Moreover, the figures for the growth in the assay on A549/ATCC NSCLC, in the assay on 786-0 renal and in the assay on COLO 205 colon were 111%, 101% and 97.4%, respectively.

For the compound `COC(=O)CCC1=C(C)C2=NC1=CC1=NC(=CC3=NC(=Cc4[nH]c(/c(=C(/C)O)c4C)=C2)C(C(C)=O)=C3C)C(C)=C1CCC(=O)OC`, the growth with NCI-H226 lung is 83.9%; with NCI-H322M lung, 102%; with HOP-62 NSCLC, 98.8%; with NCI-H460 lung it was 103%; in the assay with HOP-92 NSCLC, 88.2%; in the assay on NCI-H522 lung it was 98.8%. The values for the growth in the assay with A549/ATCC NSCLC, with 786-0 renal and in the assay on COLO 205 colon were 88.6%, 105% and 111%, respectively.

For the compound `CCOC(=O)c1ccc(N2NC(=O)/C(=C/c3ccc([N+](=O)[O-])o3)C2=O)cc1`, the growth was 120% in the assay on NCI-H226 lung; 99.8% in the assay on NCI-H322M lung; 109% in the assay with HOP-62 NSCLC; 111% with NCI-H460 lung; 105% with HOP-92 NSCLC; 60.7% in the assay on NCI-H522 lung. Also, the growth in the assay with A549/ATCC NSCLC is -1.33% (active); in the assay with 786-0 renal, 116%; with COLO 205 colon, 129%.

Consider `Cc1ccc2nc(NC(=O)CSc3nc(Nc4ccc([N+](=O)[O-])cc4)c(C#N)c(-c4ccccc4)n3)sc2c1`, for which the growth in the assay on NCI-H226 lung was 98.7%; in the assay with NCI-H322M lung, 92.6%; with HOP-62 NSCLC, 95.6%; in the assay with NCI-H460 lung it was 98.7%; in the assay on HOP-92 NSCLC, 90.9%; in the assay on NCI-H522 lung, 87.3%. Moreover, the growth in the assay on A549/ATCC NSCLC is 93.8%; in the assay with 786-0 renal it was 101%; with COLO 205 colon, 108%.

With `CCc1ccccc1-n1c(-c2ccc(Cl)cc2)cc(-c2ccc(OC)cc2)c(C#N)c1=O`, the growth in the assay on NCI-H226 lung is 108%; with NCI-H322M lung, 126%; in the assay on HOP-62 NSCLC, 103%; with NCI-H460 lung, 99.7%; in the assay with HOP-92 NSCLC, 63.5%; in the assay with NCI-H522 lung, 84.8%. Besides, the growth was 103% in the assay on A549/ATCC NSCLC, 92% in the assay on 786-0 renal and 117% in the assay with COLO 205 colon.

For the compound `COc1ccc(N2CCN(c3nc(-c4cc(OC)c(OC)c(OC)c4)nc4ccccc34)CC2)cc1`, the growth is 78.4% in the assay on NCI-H226 lung; 91.4% in the assay with NCI-H322M lung; 83.9% with HOP-62 NSCLC; 87% with NCI-H460 lung; 56.6% in the assay on HOP-92 NSCLC; 55.1% with NCI-H522 lung. The growth with A549/ATCC NSCLC is 80.5%; with 786-0 renal, 85.7%; in the assay with COLO 205 colon, 62.9%.

Take `COc1cccc(-c2nc3sccn3c2/C=C/C(=O)c2ccc(C(F)(F)F)cc2)c1`: the growth was 88.6% in the assay with NCI-H226 lung; 87.5% in the assay on NCI-H322M lung; 100% in the assay with HOP-62 NSCLC; 83.7% with NCI-H460 lung; 66.4% in the assay with HOP-92 NSCLC; 55.6% with NCI-H522 lung. Further, the growth with A549/ATCC NSCLC is 85.1%; in the assay with 786-0 renal it was 82.1%; in the assay with COLO 205 colon it was 102%.

In the case of `Cc1occc1-c1n[nH]c(=S)n1N1C(=O)CSC1=S`, the growth in the assay on NCI-H226 lung was 98.7%; in the assay on NCI-H322M lung, 99.4%; in the assay with HOP-62 NSCLC, 104%; in the assay with NCI-H460 lung, 104%; in the assay with HOP-92 NSCLC it was 103%; in the assay with NCI-H522 lung, 89.3%. Besides, the growth in the assay on A549/ATCC NSCLC was 103%; in the assay with 786-0 renal, 100%; in the assay on COLO 205 colon it was 111%.

With `Cc1c(O)cc(-c2cnc(N/N=C\c3ccc(Cl)cc3)s2)c(O)c1C`, the growth was 87.2% in the assay on NCI-H226 lung; 96.9% in the assay with NCI-H322M lung; 98.6% in the assay with HOP-62 NSCLC; 100% in the assay on NCI-H460 lung; 81.1% in the assay with HOP-92 NSCLC; 65.1% in the assay with NCI-H522 lung. In addition, the values for the growth in the assay on A549/ATCC NSCLC, in the assay with 786-0 renal and in the assay on COLO 205 colon were 85.1%, 110% and 106%, respectively.

Consider `COc1ccc(C2=NN(C(=O)c3cc(OC)c(OC)c(OC)c3)C(c3ccc(Cl)cc3)C2)cc1OC` (stereo not drawn), for which the growth with NCI-H226 lung is 58.3%; with NCI-H322M lung it was 55.7%; in the assay with HOP-62 NSCLC, 44.1%; in the assay on NCI-H460 lung, 14.3%; with HOP-92 NSCLC, 31.6%; in the assay with NCI-H522 lung it was 4.89% (active). Moreover, the growth was 29.4% in the assay on A549/ATCC NSCLC, 22.5% in the assay on 786-0 renal and 12.3% with COLO 205 colon.

Turning to `O=C(Nc1ccccc1)Nc1cccc(Oc2nnc(Cl)c3ccccc23)c1`, the growth is 8.66% (active) with NCI-H226 lung; 47.3% in the assay on NCI-H322M lung; -43.4% (active) in the assay with HOP-62 NSCLC; 25.3% in the assay on NCI-H460 lung; -7.51% (active) with HOP-92 NSCLC; 2% (active) in the assay on NCI-H522 lung. Besides, the growth is 11.2% in the assay with A549/ATCC NSCLC, 38.2% with 786-0 renal and 35.2% in the assay on COLO 205 colon.

Source of the values: PubChem BioAssay (NCI).
